# Bioassay records (PubChem BioAssay)
# FBA Mtb inh: Mtb FBA enzyme inhibitors, primary screen, biochemical, fluorescence, strain H37Rv. Fructose-bisphosphate aldolase (Mycobacterium tuberculosis (strain ATCC 25618 / H37Rv)), …. purified M. tuberculosis FBA, fluorescence read-out. inhibition, % at 1 µM. hit rate 2.3% among 360,000; in the data active means inhibition above about 27%;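 further: 0% = vehicle and 100% = reference inhibitor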
# Mtb UGM inh: M. tuberculosis UGM enzyme inhibitors, primary screen, biochemical, fluorescence polarization, single point. purified UGM, fluorescence polarization probe displacement. inhibition, % at 10 µM. hit rate 0.06% among 320,000. UDP-galactopyranose mutase (Mycobacterium tuberculosis (strain ATCC 25618 / H37Rv)), …. AID 504406, 2011; in the data active means inhibition above about 10%, passing the limit was not always enough; inconclusive means no clear call, values can overlap the other calls
# Rv3671c inh: Rv3671c serine protease inhibitors, primary screen, biochemical, fluorescence polarization, M. tuberculosis H37Rv. P9WHR9. inhibition, % at 5.96 µM. hit rate 0.048% among 320,000. AID 2606, 2010; in the data active means inhibition above about 38%;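 further: extracellular domain of Rv3671c used as enzyme; 0% = enzyme with DMSO and 100% = no enzyme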
# RecA intein inh: Mtb RecA intein splicing inhibitors, primary screen, biochemical, fluorescence, HTS; cell-free RecA intein splicing; inhibition, % (concentration not given with the values); hit rate 0.75% among 290,000; Protein RecA (Mycobacterium tuberculosis (strain ATCC 25618 / H37Rv)), P9WHJ3; AID 2221, 2009; in the data active means inhibition above about 30%; inconclusive means no clear call, values can overlap the other calls;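 further: 0% = vehicle wells and 100% = reference inhibitor control wells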
# Target sequence (P9WHJ3 whole entry, looked up): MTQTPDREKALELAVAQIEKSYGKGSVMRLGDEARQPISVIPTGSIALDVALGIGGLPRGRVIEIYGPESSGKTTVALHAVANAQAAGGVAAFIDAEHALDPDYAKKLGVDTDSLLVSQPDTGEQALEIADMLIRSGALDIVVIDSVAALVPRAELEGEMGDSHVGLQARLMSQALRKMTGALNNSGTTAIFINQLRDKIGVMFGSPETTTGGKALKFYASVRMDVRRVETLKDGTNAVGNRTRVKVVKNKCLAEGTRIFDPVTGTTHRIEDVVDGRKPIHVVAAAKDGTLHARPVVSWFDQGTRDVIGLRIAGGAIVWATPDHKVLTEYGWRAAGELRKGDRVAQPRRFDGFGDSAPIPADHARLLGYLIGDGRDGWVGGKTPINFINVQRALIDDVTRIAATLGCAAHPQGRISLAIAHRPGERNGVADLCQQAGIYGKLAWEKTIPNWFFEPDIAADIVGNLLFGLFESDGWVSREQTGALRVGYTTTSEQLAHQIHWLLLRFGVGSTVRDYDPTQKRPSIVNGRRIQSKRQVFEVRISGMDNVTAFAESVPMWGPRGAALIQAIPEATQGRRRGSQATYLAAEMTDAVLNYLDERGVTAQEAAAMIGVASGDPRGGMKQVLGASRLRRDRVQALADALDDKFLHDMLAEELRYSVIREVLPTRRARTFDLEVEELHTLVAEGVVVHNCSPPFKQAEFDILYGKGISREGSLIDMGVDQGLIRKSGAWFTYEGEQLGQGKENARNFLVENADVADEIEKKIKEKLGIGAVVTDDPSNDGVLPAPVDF
# GDH-TPI inh: GDH-TPI coupling enzyme inhibitors, primary screen, artefact control for M. tuberculosis FBA inhibitor project, biochemical, absorbance, full deck; GDH-TPI coupled enzyme counterscreen, NADH absorbance; inhibition, % at 4.8 µM; hit rate 1.2% among 360,000; in the data active means inhibition above about 30%;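 further: 0% = DMSO wells and 100% = wells lacking the enzyme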
# Mtb bLac sens: beta-lactam sensitization of Mtb H37Rv, H37Rv; M. tuberculosis H37Rv growth with meropenem, percent inhibition; inhibition, % at 25 µM; hit rate 0.27% among 330,000; AID 434955, 2010; call rule not given here;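 further: growth measured after seven days incubation then overnight dye step; 0% = bacteria only wells and 100% = bacteria with antibiotic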
# The depositor's hits bear a star; ? = inconclusive; / = not tested or not shown; + = active, no number. Most compounds without a hit are left out; they make up all but 4% or so of the library.
SMILES,FBA Mtb inh,Mtb UGM inh,Rv3671c inh,RecA intein inh,GDH-TPI inh,Mtb bLac sens
CCOc1cc(/C=C2/NC(=O)NC2=O)cc([N+](=O)[O-])c1O,-14.5,-1.4,-9.2,1.4,21.1,3.8
COc1ccc(NC(=O)Cn2c(CCC(=O)O)ccc2-c2ccccc2)cc1,6.9,1.9,4.3,-5.0,1.7,-3.8
Nc1c(C(=O)Nc2ccccc2F)sc2nc(Cc3ccccc3)cc(C(F)(F)F)c12,-0.3,25.6*,6.1,-16.4,9.4,3.2
Cn1c2ccccc2c2c(C(=O)NCC3CCCO3)cn(C3CCCC3)c(=O)c21 (stereo unspecified),12.1,1.1,2.8,11.8,11.9,-8.2
CN(C)S(=O)(=O)c1cccc(NC(=O)c2cc(=O)[nH]c3ccccc23)c1,1.6,0.5,-4.5,-0.8,2.9,3.0
CC(C)CNC(=O)c1coc(=O)c(Br)c1,14.4,4.2,-7.2,0.0,28.5,11.0
CN(C)C1=NCCN1CC1CCCCC1,2.6,-1.1,-0.9,/,6.5,-1.1
COc1cc(/C=C2\SC(=S)N(CC(=O)O)C2=O)ccc1OC(=O)c1ccco1,-6.4,-6.2,-18.1,19.1,11.1,3.3
Cc1nc(CC(=O)c2c(C)cc(O)cc2O)cs1,0.3,0.8,0.7,0.6,36.8*,7.8
S=c1nc(-c2ccccc2)n(CCN2CCOCC2)c2c1CCCC2,4.4,5.1,0.2,-1.8,50.6*,?
S=C(NCc1ccco1)N/N=C/c1ccc(Cl)cc1,-1.9,0.5,-19.1,-6.6,7.4,-3.8
CNc1nc2sc3c(c2c(=O)n1C)CC(C)(C)SC3,184.9*,1.3,1.5,4.6,8.2,17.6
Cc1noc(C)c1NC(=O)N(C)C[C@H]1Oc2c(NC(=O)C3CC3)cccc2C(=O)N([C@H](C)CO)C[C@@H]1C,0.1,-0.9,5.9,/,0.0,3.7
COc1cc(/C=C/C(=O)OCC(=O)N2c3ccccc3NC(=O)C2(C)C)cc(OC)c1OC,7.9,2.1,-6.8,/,17.6,-1.2
Cc1cccc(/N=C/c2c(O)[nH]c3ccccc23)n1,0.2,-5.0,4.7,/,45.0*,3.7
Cc1cccc(-c2nc(CS(=O)CC(=O)NC3CCCC3)c(C)o2)c1 (stereo unspecified),4.4,/,/,/,10.0,/
N#Cc1c(-c2ccccc2Cl)c2c([nH]c1=O)-c1ccccc1OC2,+,0.2,-1.9,-286.6,26.9,-13.4
CCN(CC)C(=O)CSc1nc2c(sc(=S)n2Cc2ccco2)c(=O)n1-c1ccccc1,3.6,-1.1,11.6,11.6,10.8,1.1
C=Cc1ccc(Cn2c(C)c(C(=O)NCCC#N)sc2=O)cc1,-1.7,/,/,/,6.2,/
CCCOc1c(Br)cc(C(=O)OCc2cc(=O)n3ccsc3n2)cc1OC,-1.8,/,/,/,-1.3,/
Cc1nnc(SCC(=O)N/N=C/c2cc(Cl)c(O)c(Cl)c2)s1,-4.5,0.6,-9.3,1.7,34.7*,-3.5
Cc1c(NC(=O)c2cccnc2Cl)c(=O)n(-c2ccccc2)n1C,-0.8,-1.2,-2.7,-0.7,3.9,6.3
Cc1cc(=O)oc2cc(OCC(=O)NCCCN3CCCC3=O)ccc12,17.9,1.0,-7.2,-1.4,10.1,2.3
COc1ccc(C(=O)OCC(=O)NCC2CCCO2)cc1 (stereo unspecified),1.7,-0.2,-15.9,1.1,1.0,-6.1
CCCCC(=O)Nc1cccc(-c2nc3ncccc3o2)c1C,16.4,3.6,0.2,-0.7,6.9,0.1
SMILES,FBA Mtb inh,Mtb UGM inh,Rv3671c inh,RecA intein inh,GDH-TPI inh,Mtb bLac sens
COc1cc(/C=N/Nc2nc3ccccc3s2)cc([N+](=O)[O-])c1O,0.1,-0.2,10.6,0.2,70.0*,22.4
O=C(Oc1cc2oc(=O)c3c(c2cc1Cl)CCCC3)c1cccs1,172.9*,1.5,-5.6,-10.9,10.5,27.4
COc1ccc(CCN2CCCC(CN(C)Cc3cc(Cl)c(O)c(OC)c3)C2)cc1 (stereo unspecified),-0.7,2.1,/,-1.7,-3.5,-4.1
COc1cc2[nH]c3c(N4CCN(c5ccc(Cl)cc5)CC4)ncnc3c2cc1OC,11.6,0.8,37.9*,2.4,-7.5,3.9
COc1ccc(/C=C(/NC(=O)c2ccccc2)C(=O)N/N=C/c2ccncc2)cc1,2.3,2.7,-4.3,/,35.0*,7.8
CCC1=Nc2cc(C(=O)NCCCN3CCOCC3)ccc2Sc2ccccc21,0.9,-1.4,-6.8,-0.7,-5.5,-0.8
COC(=O)Cc1cc(=O)[nH]c(Nc2nc3ccccc3o2)n1,9.4,3.8,1.5,13.5,36.9*,73.3
CCc1ccc(-c2cc(C)no2)cc1S(=O)(=O)N1CCCN(Cc2ccc(F)cc2)C1,-0.9,-1.6,3.5,0.4,0.4,7.9
O=C(O)c1ccc(N/N=C/c2ccc(OC(=O)c3ccccc3Cl)cc2)cc1,-0.8,-1.0,16.0,3.5,40.7*,1.1
Cc1cc(OCc2ccccc2)ccc1/C(O)=C1/C(=O)C(=O)N(Cc2cccnc2)C1c1ccncc1 (stereo unspecified),1.7,-0.7,-2.0,1.5,37.6*,-9.3
CCOC(=O)c1nn(-c2ccccc2)c(C#N)c1N,+,0.5,-28.4,1.1,9.8,6.5
COc1ccc(NC(=O)CN2C(=O)C(C)Oc3ccccc32)cc1OC (stereo unspecified),3.0,1.4,-8.3,6.6,7.4,2.5
COc1ccc2c(c1)/C(=C\c1cccc(/C=C3/C(=O)Nc4ccc(OC)cc43)n1)C(=O)N2,-1.1,/,/,/,33.5*,/
CC(C)(C)c1nnc(N/N=C/c2ccccc2O)n(N)c1=O,0.2,2.9,-3.9,-6.6,36.4*,7.2
C[C@@H]1COC(=O)[C@@H](CC(=O)OC(C)(C)C)C/C=C\C[C@H](CC(=O)N(CCO)Cc2ccccc2)C(=O)N1,-0.7,-0.9,6.6,/,9.9,0.9
COCCn1cnc2c1c(=O)n(CC(=O)NC(=O)NC(C)(C)C)c(=O)n2Cc1ccccc1,0.6,2.1,/,1.1,6.9,6.2
COc1ccc(-c2cc(=O)oc3c(C)c(OCc4nn[nH]n4)ccc23)cc1,5.6,2.6,-3.6,2.3,17.0,2.0
COc1cccc(CNC(=O)COc2cc3c(c4oc(=O)cc(C)c24)CCC(C)(C)O3)c1,167.7*,-0.4,-13.8,0.6,19.6,4.5
CN(CCO)c1ccc(C=NNc2ccc([N+](=O)[O-])cc2S(=O)(=O)Nc2ccccc2C(=O)O)cc1,-19.1,3.8,8.9,/,32.7*,2.5
CCOC(=O)c1ccc(NC(=O)NCc2ccc(OC)cc2)cc1,1.0,-5.6,-27.3,1.8,3.1,1.9
CCCCN(CC)CCNC(=O)c1cn(-c2ccc(Cl)cc2)c(=O)c2ccccc12,-0.6,-1.0,2.6,1.6,7.3,4.3
O=c1c(Cl)c(N/N=C/c2ccc(Br)cc2)cnn1-c1ccccc1,2.8,-2.5,-13.9,4.2,55.9*,84.6
CCCOC(=O)c1ccc(OC(=O)c2ccco2)cc1,0.0,-3.8,-2.5,37.2*,-4.3,98.9
